RBX1-CUL1 inh: human ROC1-CUL1 E3 ligase inhibition. P62877+Q13616. in vitro K48 di-Ub FRET, acceptor:donor ratio, 45 min. inhibition, % at 10 µM. 140,000 tested, 0.6% active. AID 1347404; in the data active means inhibition above about 25%
Target sequence (P62877 whole entry, looked up): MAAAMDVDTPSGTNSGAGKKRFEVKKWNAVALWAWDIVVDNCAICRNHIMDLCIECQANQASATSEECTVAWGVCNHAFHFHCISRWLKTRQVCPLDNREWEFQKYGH
Target sequence (Q13616 whole entry, looked up): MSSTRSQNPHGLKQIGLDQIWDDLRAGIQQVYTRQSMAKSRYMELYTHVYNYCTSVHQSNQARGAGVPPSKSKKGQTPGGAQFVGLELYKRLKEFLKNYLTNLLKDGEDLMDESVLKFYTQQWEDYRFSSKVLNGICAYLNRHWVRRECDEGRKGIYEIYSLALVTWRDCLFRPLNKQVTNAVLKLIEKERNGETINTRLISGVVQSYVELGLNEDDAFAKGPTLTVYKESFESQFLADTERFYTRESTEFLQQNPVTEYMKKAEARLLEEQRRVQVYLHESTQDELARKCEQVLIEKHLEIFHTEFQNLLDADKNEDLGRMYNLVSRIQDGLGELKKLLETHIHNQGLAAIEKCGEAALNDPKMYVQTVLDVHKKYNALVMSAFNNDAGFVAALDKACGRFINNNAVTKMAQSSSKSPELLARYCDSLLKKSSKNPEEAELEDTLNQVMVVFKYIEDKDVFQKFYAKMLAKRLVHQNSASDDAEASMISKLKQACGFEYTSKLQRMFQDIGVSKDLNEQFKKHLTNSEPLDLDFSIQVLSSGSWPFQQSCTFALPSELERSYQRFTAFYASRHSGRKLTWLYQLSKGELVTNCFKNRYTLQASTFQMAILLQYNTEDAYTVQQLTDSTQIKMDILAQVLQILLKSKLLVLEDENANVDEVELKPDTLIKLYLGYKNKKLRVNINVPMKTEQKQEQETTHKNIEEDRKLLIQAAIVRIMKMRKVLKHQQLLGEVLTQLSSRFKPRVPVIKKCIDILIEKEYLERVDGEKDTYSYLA
Each line names hits and unclear results; the compound was inactive in the other large screens. This is one part of a sample in which hits are shown more often than they occur.

COc1ccc(/C=C2/C(=O)N(Cc3ccco3)C(=O)N(C(C)C)C2=O)cc1	RBX1-CUL1 inh 103
CCOC(=O)c1c(C)n(CC(O)CO)c2ccc(O)cc12 (stereo not drawn)	none
CN(C)/C=C(\C(=O)c1ccc(F)cc1)c1nnnn1-c1ccc(Cl)cc1	none
CCOc1ccc(N2C(=O)/C(=C/c3ccc(CN(CCC#N)S(C)(=O)=O)o3)C(=O)NC2=S)cc1	none
C=CCN1CCN(C(=O)COc2cc(Cl)ccc2Cl)CC1	none
CCN(CC)c1ccc(/C=C2\C(=O)NC(=S)N(c3ccc(OC)cc3OC)C2=O)o1	none
CC(C)(C)CCOC(=O)C(O)(c1ccccc1)C1CCCCC1 (stereo not drawn)	none
O=C1NC(=O)C(Br)(Br)C(=O)N1Cc1ccccc1	RBX1-CUL1 inh 76
O=C(O)C1Nc2ccc(Cl)cc2C2C(Cl)C(Sc3ccccc3[N+](=O)[O-])CC12 (stereo not drawn)	none
O=C(NC1CN2CCC1CC2)c1cc(Br)c([N+](=O)[O-])c2nc[nH]c12 (stereo not drawn)	none
O=C1NC(=S)N(c2ccc(Br)cc2)C(=O)/C1=C/c1ccc(-c2ccccc2C(=O)O)o1	RBX1-CUL1 inh 83
COc1cc(CN2CCN(C(=O)Cc3ccccc3)CC2)cc(OC)c1OC	none
CC1C(=NP(=O)(OCC(F)(F)F)OCC(F)(F)F)C(=O)N(c2ccccc2)N1C (stereo not drawn)	none
O=[N+]([O-])N(Cc1ccccc1)c1ccccc1	none
COc1cc(C2SCC(=O)Nc3c2c(-c2ccccc2)nn3-c2ccccc2)cc(OC)c1OC (stereo not drawn)	none
N=C1C(Cl)C(=O)NC(=O)N1Cc1ccccc1 (stereo not drawn)	none
CCC1(c2ccccc2)C(=O)NC(=O)N(CCN2CCOCC2)C1=O (stereo not drawn)	none
CCN(CC)c1ccc(/C=C2\C(=O)NC(=S)N(C)C2=O)o1	none
C=CCN1CCN(C(=O)COc2ccccc2)CC1	none
CC(C)N1C(=O)/C(=C/C=C/c2ccco2)C(=O)N(Cc2ccco2)C1=O	none
COc1ccc(C=C2C(=O)N(C)C(=O)N(C)C2=O)cc1	none
Cc1c(Cl)cccc1N1C(=O)/C(=C/c2ccc(-c3ccc(C(=O)O)cc3)o2)C(=O)NC1=S	RBX1-CUL1 inh 52
Cc1cccc(N2C(=O)/C(=C/c3cc(C)n(-c4ccc(C(=O)O)c(Cl)c4)c3C)C(=O)NC2=S)c1C	none
CC(C)=C/C=C/c1sc2ccccc2c1OC(=O)N(C)C	none
COc1cc(C(c2c(C)[nH]n(-c3ccccc3)c2=O)c2c(C)[nH]n(-c3ccccc3)c2=O)cc(OC)c1OC	RBX1-CUL1 inh 62
